High-throughput results from PubChem.
Hits are enriched below; roughly 6.3% of the tested compounds scored in any of these assays.
PMK inhibit: S. pneumoniae PMK inhibitors, primary screen, biochemical, mevalonate pathway, pilot trial included. phosphomevalonate kinase (Streptococcus pneumoniae D39). inhibition, % at 10 µM. purified PMK, PK/LDH-coupled NADH absorbance 340 nm. hit rate 0.49% among 65,000. AID 539, 2006;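 active = top-ranked compounds by inhibition in the single 10 µM screen, taking a fixed number of the strongest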;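 note: 0% = full reaction with DMSO carrier and 100% = background rate without enzyme reaction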
DPM-DC inhibit: S. pneumoniae DPM-DC inhibitors, primary screen, biochemical, PK/LDH-coupled NADH fluorescence; purified DPM-DC; diphosphomevalonate decarboxylase (Streptococcus pneumoniae D39); hit rate 0.49% among 65,000; AID 556, 2006; calls only at 10 µM;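 active = the 320 compounds with the highest percent inhibition in the single-dose primary screen, excluding strongly autofluorescent ones, cut at about 32% in these data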;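 note: kinetic rate of NADH fluorescence loss reporting ADP formed by the decarboxylase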
Autofluor 339: intrinsic fluorescence of library compounds, ex339/em460 – biochemical, MLSMR library, data from DPM-DC assay, artefact control, profiling panel; compound autofluorescence, ex339/em460 nm, NADH buffer; active compounds read high; 1 = no-compound wells, NADH background; fluorescence fold increase at 10 µM; hit rate 5.5% among 65,000;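 active = at 10 µM, mean starting fluorescence two-fold or more over control wells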;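 note: signal is the first read of a kinetic run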
A340 absorber: compound light absorbance at 340 nm, profiling panel, artefact control, biochemical, MLSMR library, data from PS, PMK, MK assays; compound absorbance at 340 nm, fold over control; 65,000 tested, under 10 active; fold change at 10 µM;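 active = at 10 µM dose, initial 340 nm absorbance at least 2 fold that of control wells; inactive = change under 2 fold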;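 note: initial absorbance extrapolated from kinetic A340 decline of NADH oxidation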
Spn MK inh: S. pneumoniae MK inhibitors, primary screen, biochemical, PK/LDH-coupled NADH absorbance; purified MK, PK/LDH-coupled NADH absorbance 340 nm; inhibition, % at 10 µM; hit rate 0.48% among 65,000; AID 555, 2006;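 active = ranked among the strongest by inhibition in the single 10 µM screen, a fixed top-ranked set picked for dose follow-up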
NADH coupling: inhibitors of PK/LDH coupling enzymes, profiling panel, artefact control, biochemical, MLSMR library. coupled PK/LDH NADH assays, four targets. IC50, µM (top dose mostly 10 µM), for inactives: top-dose inhibition. hit rate 0.02% among 65,000. AID 774, 2007;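 active = single-dose screening hits from any of four coupled enzyme assays that gave an IC50 when retested across doses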;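 note: the DPM-DC format reads NADH fluorescence rather than 340 nm absorbance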
* hit, by the source's call; i = inactive; . = no result shown.

SMILES	PMK inhibit	DPM-DC inhibit	Autofluor 339	A340 absorber	Spn MK inh	NADH coupling
CC(C)CC(=O)N1CCN(Cc2cccc(F)c2)CC1	14	i	1.1	1.1	59*	24%
COc1ccc2[nH]c(=O)c(CN(Cc3ccco3)C(=O)c3ccccc3)cc2c1	8	.	3.7*	1.1	8	8%
C=CCn1c(=N)c(C(=O)OCC)cc2c(=O)n3cccc(C)c3nc21	0	.	2.3*	1.1	0	0%
Cc1cc(C)c2cc(C#N)c(NCCCNC(=O)CCC(=O)O)nc2c1	10	.	3.7*	1	2	6%
C=C(C)CSc1nc2c(cc1C#N)CCC2	0	i	1.1	1	5	2%
COc1ccc2[nH]c(C)c(CN3CCCCC3)c(=O)c2c1	14	i	2.8*	1	8	8%
COc1ccc(NC(=O)CSc2nnc(Cc3ccccc3)o2)c(OC)c1	8	i	1.2	1	17	8%
Cc1ccc(C2C(C(=O)c3cc4ccccc4o3)=C(O)C(=O)N2CCCN(C)C)cc1 (stereo not given)	1	i	1.1	1	0	0%
O=C(NCc1ccco1)c1cnc2n(c1=O)CCS2	3	i	1	1	1	3%
O=C(CSCc1ccccc1)N1CCN(c2ccc(F)cc2)CC1	0	i	1.1	1	6	2%
O=C(O)C(Oc1ccc2c3c(c(=O)oc2c1)CCC3)c1ccccc1 (stereo not given)	1	.	3.7*	1.2	9	5%
Cc1ccc2cc3cc(C(=O)NCCCN4CCc5ccccc5C4)oc3nc2c1	2	.	5.1*	1.1	0	1%
COc1ccccc1-c1c(C)nn2c(NCCN3CCCC3)cc(C)nc12	5	i	1.1	1.1	1	2%
COc1ccccc1N(C(=O)c1snc(C(N)=O)c1N)C(C(=O)NCCC(C)C)c1ccco1 (stereo not given)	7	i	2.5*	1.1	7	10%
COc1cccc(CN2CCCC(C(=O)N3CCCCC3)C2)c1OC (stereo not given)	8	i	1.2	1	0	3%
Nc1nc(N)c2nc(-c3ccccc3)c(N)nc2n1	8	.	2.5*	1	6	3%
CCOc1ccc2[nH]c(=O)c(CN(Cc3ccccc3)C(=O)N3CCCC3)cc2c1	15	i	2.1*	1	8	7%
Cc1ccc(-c2csc3ncn(-n4c(C)ccc4C)c(=O)c23)o1	21	i	1.1	1	0	3%
COc1ccc(CCn2c(=N)c(C#N)cc3c(=O)n4ccccc4nc32)cc1	1	i	1.3	1	10	4%
Cc1cc(Oc2ccccc2)nc(OCC#N)n1	8	i	1.1	1.1	8	6%
CCN(CC)c1ccc(C2C(C(=O)OCCOC)=C(C)NC3=C2C(=O)CCC3)cc1 (stereo not given)	3	i	1.4	1.1	13	7%
COCCn1c(N)c(C(=O)OCc2ccccc2)c2nc3ccccc3nc21	8	.	3.8*	1.1	0	4%
O=C(O)c1cc(S(=O)(=O)O)ccc1O	3	i	1.3	1	1	1%
Cc1[nH]c2ccccc2c1-c1nc2ccccc2[nH]1	10	i	1.4	0.99	8	6%
Clc1ccc(-c2nn3c(Cn4cnc5ccccc54)nnc3s2)c(Cl)c1	9	i	1.1	1	3	4%
COc1cccc(CN2CCN(c3cccc(C(F)(F)F)c3)CC2)c1OC	0	i	1.1	1	4	1%
